# In PubChem BioAssay AID652067 (The Scripps Research Institute Molecular Screening Center, 2013):
# Hit rate of the full screen: of about 370,000 compounds, about 5,400 (1.5%) were called active.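 How the source made its calls: active means activation above the mean of all tested compounds plus 3 SD (cut at about 5.5% in these data); inactive means the rest.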 Many of the other results were omitted from the sample, so actives are more common in it than they were.
# System: DAF-12 nuclear receptor (Haemonchus contortus)
# Experiment: H. contortus DAF-12 nuclear receptor activators, primary screen, cell-based, luminescence, HEK293, lit1-tk-luc reporter (AID 652067);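 further: 100% = response to 3 µM Δ7-dafachronic acid high control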
# Conditions: HEK293 hcDAF-12 lit1-tk-luc reporter, at 6.8 µM, hits give high values, 0% DMSO, 100% Δ7-dafachronic acid
row,SMILES,activation
1,Cc1ccc(NC(=O)Nc2cc(C)nn2-c2ccccc2)cc1,-0.41% (inactive)
2,N#Cc1nc(N)nc(N(c2ccccc2)c2ccccc2)n1,-1.6% (inactive)
3,COC(=O)[C@]1(C#N)CC(=O)N(CC2CCCCC2)[C@@H]1c1ccccc1,0.64% (inactive)
4,Cc1cc(C(=O)OC(C)C(=O)Nc2cccc(S(=O)(=O)N3CCOCC3)c2)c(C)o1 (stereo not given),-0.06% (inactive)
5,N/C(Cc1ccc([N+](=O)[O-])cc1)=N\OC(=O)COc1ccc2ccccc2c1,-2.58% (inactive)
6,COC(=O)c1ccc(/C=N/NC(=O)C(=O)N2CCCCCC2)cc1,-0.19% (inactive)
7,O=C(CSc1nnc(COc2ccccc2)n1-c1ccc(Cl)cc1)Nc1ccc2c(c1)OCO2,-0.19% (inactive)
8,CN1C(=O)c2cc(NS(C)(=O)=O)ccc2OC[C@@H]2O[C@@H](CC(=O)NCc3ccc(-c4ccccc4)cc3)CC[C@H]21,0.33% (inactive)
9,CCn1c(SCC(C)=O)nc2sc3c(c2c1=O)CCCC3,-0.57% (inactive)
10,COc1ccc(-c2cc(=O)oc3cc(OCC(=O)N[C@@H](Cc4c[nH]c5ccccc45)C(=O)O)ccc23)cc1,4.41% (inactive)
11,COc1ccc(-c2cc3ncccc3cn2)cc1,7.99% (active)
12,CC(=O)c1ccc(N=C2SCCCN2C(=O)C2CCCCC2)cc1,1.46% (inactive)
13,C=CCN1C(=O)[C@H](CC(=O)NCCCN2CCCC2=O)[C@@]2(C(=O)OCC)CCCC=C12,-0.18% (inactive)
14,CN[C@H]1C[C@H]2c3cc(N4CCOCC4)ccc3CCN2C[C@H]1[C@H](C)O,0.66% (inactive)
15,CC(C)C(=O)Nc1oc(-c2ccccc2)cc1C#N,-1.35% (inactive)
16,CCOC(=O)c1c(NC(=S)SC)sc(C(=O)N2CCc3ccccc3C2)c1C,-0.42% (inactive)
17,Cc1c(Cl)cccc1NC(=O)NCc1ccc(C)n1C,6.25% (active)
18,CCOCCCNC(=O)C(NC(=O)CNC(=O)c1ccccc1)c1ccc(C)cc1 (stereo not given),-0.9% (inactive)
19,CC(NC(=O)C(=O)N/N=C/c1ccc(Cl)cc1)c1ccccc1 (stereo not given),-1.03% (inactive)
20,Cc1ccnc(-n2sc3ccccc3c2=O)n1,4.36% (inactive)
21,COc1ccc(CCNC(=O)CSc2nc3c([nH]2)c(=O)n(C)c(=O)n3C)cc1,-0.84% (inactive)
22,Fc1ccc(CNc2nc3ccccc3n3nnnc23)cc1,5.66% (active)
23,COc1ccc(-c2nnn(Cc3nc(N)nc(N4CCCCC4)n3)n2)cc1,-2.9% (inactive)

row,SMILES,activation
1,CCc1ccc(NC(=O)N2CCc3ccccc3C2)cc1,10.8% (active)
2,O=C(O)Cn1c(Cc2ccccc2)nc2ccccc21,0.35% (inactive)
3,COc1ccc(OC)c(NC(=O)c2cccc(S(=O)(=O)N3CCN(C(C)=O)CC3)c2)c1,0.25% (inactive)
4,C[C@H]1CCC/C=C/C(=O)c2c(O)cc(O)cc2CC(=O)O1,-4.76% (inactive)
5,COC(=O)C1=C(C)N(Cc2cccc(C(F)(F)F)c2)C(=NCc2ccccc2)NC1c1ccc(Cl)cc1 (stereo not given),-0.23% (inactive)
6,O=c1c2c(nc3n1CCCCC3)sc1c(O)cccc12,5.87% (active)
7,COc1ccc(CN2C(=O)N3Cc4cc(OC)ccc4C3CS2(=O)=O)cc1 (stereo not given),-4.29% (inactive)
8,Cc1cccc(C)c1NC(=O)C(c1cccc2ccccc12)n1c(=O)c(-c2ccco2)nc2ccccc21 (stereo not given),2.42% (inactive)
9,COc1cccc2cc(C(=O)N(C)C)c(=O)oc12,-0.74% (inactive)
10,CCCCNC(=O)C[C@H]1C(=O)N(Cc2ccc(OC)cc2)C2=CCCC[C@@]21C(=O)OCC,-4.06% (inactive)
11,Cn1c(=O)c(C(=O)Nc2ncccn2)c(O)c2ccccc21,9.87% (active)
12,CCCOc1ccc(Oc2c(Cl)cnn(Cc3cccc4ccccc34)c2=O)cc1,0.08% (inactive)
13,CCCCCCCCN1C(=O)[C@@H](CC(=O)NCc2ccc(C)o2)C[C@@]2(C(=O)OC)C1=C[C@H](C(C)(C)C)O[C@@H]2C,0.67% (inactive)
14,COc1ccc(C2CC(c3cccs3)=Nc3ccccc3S2)cc1OC (stereo not given),7.77% (active)
15,CSc1ccc(C=Nn2c(-c3ccc(F)cc3)n[nH]c2=S)cc1,-0.55% (inactive)
16,O=C(NC1CCC1)c1ccc(C#CC2CC2)cn1,1.58% (inactive)
17,Cc1c(Cl)cccc1NC(=O)Nc1ccc(C(=O)N2CCCC2)cc1,-1.91% (inactive)
18,Nc1[nH]c(C(=O)c2ccc(Br)cc2)c(-c2ccc3c(c2)OCO3)c1C(=O)NCCc1c[nH]c2ccccc12,0.26% (inactive)
19,Cn1c(-c2ccco2)nc2cc3ccccc3cc21,17.4% (active)
20,COc1cccc(CNC(=O)[C@H]2CCCN2C(=O)[C@H]2CCCN2C(=O)c2ccc(F)cc2)c1,2.09% (inactive)
21,C=CC[C@]12C[C@@]3(O[C@H](c4ccc(C(F)(F)F)cc4)N=C3C[C@H](c3ccc(OC)cc3)[C@H]1C)N(C1CCN(Cc3ccccc3)CC1)C2=O,1.02% (inactive)
22,COc1cccc(/C=C2\CC3(OC(C)=O)CCCN2C3)c1 (stereo not given),-1.14% (inactive)
23,O=C(COC(=O)c1ccccn1)NNC(=O)c1ccc(Br)cc1,-2.22% (inactive)

row,SMILES,activation
1,Cc1cccc(N2CCN(C(=O)c3cccc(S(=O)(=O)N4CCc5ccccc5C4)c3)CC2C)c1 (stereo not given),-2.28% (inactive)
2,COC(=O)N1Cc2ccnnc2CC1c1ccccc1Br (stereo not given),-2.69% (inactive)
3,CC(C)n1c(NCc2c[nH]c3ccccc23)nc2ccccc21,1.49% (inactive)
4,CC12CCC(C(=O)N3CCN(c4ncccn4)CC3)(c3nc4ccccc4nc31)C2(C)C (stereo not given),-0.6% (inactive)
5,CC(C)CC(=O)NC(=S)NNC(=O)c1cccc([N+](=O)[O-])c1,1.89% (inactive)
6,C=CCN=C1NC(c2cccc(C(F)(F)F)c2)C(C(=O)OC)=C(C)N1C (stereo not given),-0.27% (inactive)
7,Cc1ccc(-c2csc(N(Cc3ccco3)C(=O)c3cccs3)n2)cc1,-0.42% (inactive)
8,O=C(O)c1n[nH]nc1-c1ccccc1,-0.64% (inactive)
9,COc1ccc(-n2nnnc2-c2nc3ccccc3s2)cc1,9.22% (active)
10,Cc1cc2nnc(SCC(=O)N3CCN(c4ccccc4)CC3)n2c(N)n1,-2.55% (inactive)
11,O=C(Nc1ccccc1)Nc1nnc(COc2ccccc2F)s1,-0.12% (inactive)
12,O=C(COc1cccc2c1CCNC2=O)NC1CCCCC1,0.88% (inactive)
13,N#CCC[C@H]1CC[C@]2(CCCN(Cc3ccc(Cl)cc3)C2)O1,-0.47% (inactive)
14,Cc1nc(N)sc1-c1ccccc1,1.84% (inactive)
15,NC(=O)c1ccccc1N=Cc1ccc2ccccc2c1,10.7% (active)
16,Cn1cccc1C(=O)N1CCc2ccccc2C1,0.07% (inactive)
17,CCc1ccccc1NC(=O)c1ccc2c(c1)CCN2S(C)(=O)=O,-0.87% (inactive)
18,COC(=O)[C@]12C[C@H](CC(=O)NCc3ccccc3)C(=O)N(CCC3=CCCCC3)C1=C[C@H](C(C)C)O[C@@H]2C1CC1,-1.01% (inactive)
19,CCOc1ccccc1Nc1nnc(SCC(=O)Nc2cc(C)on2)s1,-3.24% (inactive)
20,C=C(C)C#CC(Cc1ccccc1)N(CC1CC1)/C(N)=N/C(=O)OCc1ccccc1 (stereo not given),-4.1% (inactive)
21,O=C(Oc1ccc(-c2nc(-c3ccccn3)no2)cc1)c1ccccc1,0.86% (inactive)
22,Cc1nc2ccc(S(=O)(=O)NCC(=O)O)cc2s1,-0.41% (inactive)
23,CCOc1ccc(C2c3[nH]c4ccccc4c3CCN2Cc2cn(CC)nc2C)cc1 (stereo not given),6.76% (active)

row,SMILES,activation
1,COc1ccc(-c2c3c(=O)n(C)c(=O)n(C)c3cn2-c2cccc(OC)c2)cc1,7.44% (active)
2,CCCOc1ccc(NC(=O)CC2C(=O)N(C)C(=S)N2Cc2ccc3c(c2)OCO3)cc1 (stereo not given),-1.25% (inactive)
3,CCCCCCCCNS(=O)(=O)/C=C/c1cc(C)ccc1CNC(=O)OC(C)(C)C,-0.7% (inactive)
4,Cc1ccccc1Nc1nc(N)nc(CSc2ccccc2)n1,6.93% (active)
5,COc1ccc([C@H]2OC(=O)C[C@H]2C(=O)N2CCN(c3ccccc3F)CC2)cc1OC,-0.81% (inactive)
6,O=C(NC1CCCC1)c1cc(-c2ccccc2)on1,4.69% (inactive)
7,O=C(NCc1ccco1)C1CCCN(S(=O)(=O)c2ccc(Cl)s2)C1 (stereo not given),-2.39% (inactive)
8,Cc1sc2nc(SCC(=O)c3ccc(O)c(O)c3)n(Cc3ccco3)c(=O)c2c1C,-0.45% (inactive)
9,CCN1CCN(C(=O)C2(NC(=O)Nc3cccc(F)c3)CCCCC2)CC1,-1.58% (inactive)
10,Cc1ccnc(NC(=O)Cn2ccc([N+](=O)[O-])n2)c1,0.29% (inactive)
11,CC1=C(N2CCN(c3ncccn3)CC2)CCC1=O,-1.78% (inactive)
12,CC(NCc1ccco1)C(=O)N1CCCCC1 (stereo not given),0.18% (inactive)
13,CC(=O)Nc1ccc(-c2nc3ccccc3o2)cc1,6.08% (active)
14,COCn1c(C(O)c2ccccc2)cc2ccccc21 (stereo not given),6.22% (active)
15,O=C(CSc1nnnn1C1CCCC1)Nc1ccc2c(c1)OCCO2,1.27% (inactive)
16,COc1ccc(Cn2cc(CN3[C@@H](CC(C)C)COc4cc(Br)ccc4S3(=O)=O)nn2)cc1,-0.96% (inactive)
17,O=C1CC(c2ccc3c(c2)OCO3)N=C2N(CC3CC3)C/C(=C/c3ccccc3)N12 (stereo not given),-3.84% (inactive)
18,O=C(c1ccc2c(c1)N(Cc1ccc(F)cc1)C(=O)c1ccccc1S2(=O)=O)N1CCN(c2ccccn2)CC1,-2.49% (inactive)
19,Cc1cccc(-n2c(O)c(C=Nc3ccccc3N)c(=O)[nH]c2=O)c1,6.08% (active)
20,O=c1c2c(nc3cc(-c4cccc(Cl)c4)[nH]n13)CCCC2,8.74% (active)
21,Cc1cc(C(F)(F)F)c(C#N)c(SCC(=O)NC2CC2)n1,-2.02% (inactive)
